In PubChem BioAssay AID2546 (National Center for Advancing Translational Sciences (NCATS), 2010):
Where “and” joins values, the source holds several entries; their conditions need not be identical. Equal values may be shown once. In all, about 310,000 compounds went through this assay and about 11,000 (3.5%) were called active. Another 8% or so got no clear call; they are omitted. Calls follow the shape of the dose curve; as a rule, active = well fitted inhibition curve with a large enough effect; inconclusive = small, poorly fitted or top-dose-only effect, or effect the other way; inactive = flat fitted curve, though single readings scatter. Shown is part of a subset that was picked to be rich in actives. A call without a number means that no potency is given here.

Experiment: VP16 counterscreen qHTS for inhibitors of ROR gamma transcriptional activity;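 also: Gal4-VP16 expression switched on by copper sulfate through the metallothionein promoter; nearly all actives have a fitted effect of over 50% in size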
Conditions: Drosophila S2 Gal4-VP16 UAS-luciferase, luminescence, 20 h; series mostly up to 53.6 µM
Potency is read from the fitted curve at half-maximal effect.

Compound	Potency	activity, negative = inhibition
Cc1ccc(C(=O)NCCNC(=O)c2ccccc2)cc1	inactive	–
COc1cccc(CNC(=O)COc2cc(O)c3c(c2)OC(C)(C)CC3=O)c1	inactive	–
COc1ccc(-c2cn(-c3ccc(OC)cc3)c(=S)[nH]2)cc1	1.41 µM (active)	–
CC(C)N(Cc1ccccc1)C(=S)Nc1ccc(OC(F)F)cc1	inactive	–
Cc1ccc(-n2c(C)nnc2SCC(=O)NC2CC2)cc1	inactive	–
Cc1cccn2c(=O)c(/C=C(\C#N)C(N)=O)c(N3CCCCCC3)nc12	inactive	–
Cc1cc(NC(=O)CSc2nc(=O)cc(N)n2-c2ccc(F)cc2)no1	inactive	–
CCCn1c(NC(=O)C23CC4CC(CC(O)(C4)C2)C3)nc2ccccc21	5.62 µM (active)	–
COc1ccc(CNC(=O)C(C)NCc2ccccc2Cl)cc1 (centres undefined)	inactive	–
O=S(=O)(Nc1ccccc1Cl)c1cccc2nsnc12	inactive	–
CC(C)C[C@@H](COc1ccccc1)N1CCN(CC(C)C)CCC1=O	inactive	–
COc1ccc(CCn2c(=N)c(C(=O)NCc3ccco3)cc3c(=O)n4cccc(C)c4nc32)cc1	inactive	–
COc1cccc(C(=O)CC(=O)C(=O)Nc2ccc([N+](=O)[O-])cc2C)c1	inactive	–
O=[N+]([O-])c1ccccc1S(=O)(=O)Nc1cccc2cccnc12	1.41 µM (active) and 1 µM (active)	–
O=C(CN1CCN(C(=O)C2CCCO2)CC1)Nc1c(Cl)cccc1Cl (centres undefined)	inactive	–
COc1ccc(OC)c(NC(=O)c2ccc3c(c2)C(=O)N(c2ccc(OC(C)=O)cc2)C3=O)c1	inactive	–
CSc1ncc(C(=O)Nc2ccc(C)cc2C)c(C)n1	inactive	–
COc1cc(-c2n[nH]c(=S)n2Cc2ccccc2)cc(OC)c1OC	inactive	–
C[C@H]1[C@H]2c3nc4ccccc4n3C[C@H]1ON2C1CCCCC1	inactive	–
O=c1oc2ccccc2cc1-c1csc(Nc2ccc(O)cc2)n1	inactive	–
O=c1[nH]c(N2CCN(Cc3ccc4c(c3)OCO4)CC2)nc2c1CCCC2	inactive	–
CCn1cc(C(=O)NCC(=O)NC(C)(C)CO)c(=O)c2cc3c(cc21)OCO3	inactive	–
COc1ccccc1N1CCN(S(=O)(=O)CCNC(=O)c2ccc(OC(C)C)cc2)CC1	inactive	–
O=C(N/C(=C\c1ccc([N+](=O)[O-])cc1)C(=O)N1CCOCC1)c1cccc(Br)c1	inactive	–
C/C(=N\O)C1(C)N(O)C(C)(C)C(c2ccc(Br)cc2)=[N+]1[O-] (centres undefined)	inactive	–

Compound	Potency	activity, negative = inhibition
Cc1ccccc1CCNC(=O)C1CCC(=O)N(Cc2ccc(Cl)cc2)C1 (centres undefined)	inactive	–
CC(C)c1ccc(N2CCN(C(=O)c3ccccc3NC(=O)/C=C(\C(=O)O)c3ccccc3)CC2)cc1	1.12 µM (active)	–
O=C(Nc1ccccc1Cl)/C(Cl)=C(\Cl)S(=O)c1ccccc1 (centres undefined)	0.794 µM (active)	–
CCOc1ccc(N/C=C/C(=O)c2cc(OC)c(OC)c(OC)c2)cc1	inactive	–
Cc1cc(/C=N/NC(N)=O)c(C)n1C1CCCCC1	inactive	–
CCc1ccc2c(c1)C1(NN=C(c3ccccc3)S1)C(=O)N2 (centres undefined)	6.31 µM (active)	–
COc1cc(OC)c2c(-c3cccc(-c4cccc(N)c4)c3)cc(=O)oc2c1	10 µM (active)	–
O=C(NCCNc1ccccc1[N+](=O)[O-])c1ccccc1F	inactive	–
COc1cccc(NC(=S)NCc2ccccn2)c1	inactive	–
CCC(C(=O)NCc1cccnc1)n1nc(C)c2sc3ccccc3c2c1=O (centres undefined)	inactive	–
O=C(CCl)NNc1nc(-c2ccccc2)c2cc(Cl)ccc2n1	17.8 µM (active)	–
COc1cccc(-c2nnc(NC(=O)c3ccc(S(=O)(=O)N(CC(C)C)CC(C)C)cc3)o2)c1	0.355 µM (active)	–
Oc1ccc(Br)cc1/C=N/Nc1ccccn1	10 µM (active)	–
S=c1[nH]nc(-c2cc(-c3ccccc3)n[nH]2)n1/N=C/c1c2ccccc2cc2ccccc12	6.31 µM (active)	–
O=C(c1cc(COc2ccc(F)c(F)c2)on1)N1CCOCC1	inactive	–
C#CC(CCN1CCCCC1)(OC)c1ccccc1 (centres undefined)	inactive	–
O=C(CCC(=O)Nc1ccccc1)N/N=C/c1ccccc1F	inactive	–
COc1ccc(CN(C)C(=O)c2cc(-c3ccc(C)cc3C)nc3ccccc23)c(OC)c1OC	inactive	–
Cc1cc(SCc2c(F)cccc2Cl)nc(=O)[nH]1	inactive	–
C/C(CC(=O)Nc1ccc(N(C)C)cc1)=N\NC(=O)c1ccccc1F	inactive	–
Cc1ccc(NC(=O)c2cc3ccccc3o2)cc1	inactive	–
NS(=O)(=O)c1ccc(N=Nc2c(O)[nH]c3ccc(Br)cc23)cc1	inactive	–
CC1=C/C(=N\OS(=O)(=O)c2ccccc2)C=CC1=O	1.12 µM (active)	–
Cc1nc(NNC(=O)c2ccccc2)cc(-c2ccccc2)n1	inactive	–
Cc1ccccc1N/C(SCc1ccc(Cl)cc1)=C(/C#N)C(N)=O	inactive	–

Compound	Potency	activity, negative = inhibition
COc1ccc(NC(=O)c2cccc3c2C(=O)N(CC2CCCO2)C3)cc1OC (centres undefined)	inactive	–
CCOC(=O)c1c(S(=O)(=O)Nc2cccc(Cl)c2)c(C)n(C)c1C	inactive	–
CCOc1ccc(NC(=O)CCC(=O)N/N=C/c2ccc([N+](=O)[O-])s2)cc1	inactive	–
COc1ccc(C(=O)/C=C/Nc2ccccn2)cc1	3.55 µM (active)	–
C/C(=N\NC(=O)Cc1ccc(Br)cc1)c1cccnc1	inactive	–
CN(C)c1ccc(-c2nnc(-c3cccnc3)o2)cc1	inactive	–
COc1ccc(C(C[N+](=O)[O-])n2nc(C)cc2C)cc1 (centres undefined)	10 µM (active)	–
O=C(NNc1cc(Cl)ccc1Cl)c1cccnc1Cl	inactive	–
O=C(CCC(=O)N/N=C/c1ccc(Br)o1)N/N=C/c1ccc(Br)o1	inactive	–
Cc1cccc(C(=O)c2cccc(C)c2)c1	inactive	–
Cc1ccc(CSCC(N)C(=O)O)cc1 (centres undefined)	inactive	–
COc1ccc(CCNC(=O)Cc2ccc(C)cc2)cc1OC	inactive	–
COc1cc(/C=C(\C#N)c2nc3c(s2)CC(C)CC3)ccc1O (centres undefined)	4.47 µM (active)	–
CCOc1ccc(CCNC(=O)Nc2ccccc2)cc1OCC	inactive	–
CCc1ccc(N(CC(=O)Nc2sc3c(c2C(=O)OC)CCCC3)S(C)(=O)=O)cc1	inactive	–
C=CCn1c(-c2ccc3[nH]c(C)c(C)c3c2)n[nH]c1=S	12.6 µM (active)	–
COc1cc(/C=N\NC(=O)C2C(=O)NCC2c2ccccc2)cc(OC)c1O (centres undefined)	inactive	–
O=C(c1cn(-c2ccccc2)nc1-c1cc2ccccc2oc1=O)N1CCOCC1	–	7.29% [at 10 µM] (inactive)
Cc1cc(=O)n2nc(N3CCC(C(=O)Nc4c(F)c(F)c(F)c(F)c4F)CC3)sc2n1	inactive	–
CCn1cc(CN2CCN(CC(C)(C)C)C(CCO)C2)c2ccccc21 (centres undefined)	inactive	–
O=C(/C=C/c1ccc(Cl)cc1)NCCCn1ccnc1	inactive	–
CCOCC(=O)Nc1sc2c(c1C(=O)OCC)CCCC2	inactive	–
O=C(NCc1ccc(Cl)cc1)NCc1ccc(Cl)cc1	inactive	–
COc1cccc(NC(=O)c2ccc(S(=O)(=O)N(C)C)cc2)c1	inactive	–
